Reference: the supplement of paper PMC11732987, “Enantioselective OTUD7B fragment discovery through chemoproteomics screening and high-throughput optimisation” (Communications Chemistry, 2025)

Key:
Assay in all cases: log2 ratio of Biotin-Ahx-Ub-VS probe labelling (fragment/DMSO); higher = less target engagement (more negative = stronger competition), active = hit call of the paper (q ≤ 0.05, log2 ratio ≤ -1)
Settings in all cases: compound concentration: 200 uM; treatment time: 3 h
USP19 = target: T1, USP19 (UniProt O94966)
T1 sequence (whole entry): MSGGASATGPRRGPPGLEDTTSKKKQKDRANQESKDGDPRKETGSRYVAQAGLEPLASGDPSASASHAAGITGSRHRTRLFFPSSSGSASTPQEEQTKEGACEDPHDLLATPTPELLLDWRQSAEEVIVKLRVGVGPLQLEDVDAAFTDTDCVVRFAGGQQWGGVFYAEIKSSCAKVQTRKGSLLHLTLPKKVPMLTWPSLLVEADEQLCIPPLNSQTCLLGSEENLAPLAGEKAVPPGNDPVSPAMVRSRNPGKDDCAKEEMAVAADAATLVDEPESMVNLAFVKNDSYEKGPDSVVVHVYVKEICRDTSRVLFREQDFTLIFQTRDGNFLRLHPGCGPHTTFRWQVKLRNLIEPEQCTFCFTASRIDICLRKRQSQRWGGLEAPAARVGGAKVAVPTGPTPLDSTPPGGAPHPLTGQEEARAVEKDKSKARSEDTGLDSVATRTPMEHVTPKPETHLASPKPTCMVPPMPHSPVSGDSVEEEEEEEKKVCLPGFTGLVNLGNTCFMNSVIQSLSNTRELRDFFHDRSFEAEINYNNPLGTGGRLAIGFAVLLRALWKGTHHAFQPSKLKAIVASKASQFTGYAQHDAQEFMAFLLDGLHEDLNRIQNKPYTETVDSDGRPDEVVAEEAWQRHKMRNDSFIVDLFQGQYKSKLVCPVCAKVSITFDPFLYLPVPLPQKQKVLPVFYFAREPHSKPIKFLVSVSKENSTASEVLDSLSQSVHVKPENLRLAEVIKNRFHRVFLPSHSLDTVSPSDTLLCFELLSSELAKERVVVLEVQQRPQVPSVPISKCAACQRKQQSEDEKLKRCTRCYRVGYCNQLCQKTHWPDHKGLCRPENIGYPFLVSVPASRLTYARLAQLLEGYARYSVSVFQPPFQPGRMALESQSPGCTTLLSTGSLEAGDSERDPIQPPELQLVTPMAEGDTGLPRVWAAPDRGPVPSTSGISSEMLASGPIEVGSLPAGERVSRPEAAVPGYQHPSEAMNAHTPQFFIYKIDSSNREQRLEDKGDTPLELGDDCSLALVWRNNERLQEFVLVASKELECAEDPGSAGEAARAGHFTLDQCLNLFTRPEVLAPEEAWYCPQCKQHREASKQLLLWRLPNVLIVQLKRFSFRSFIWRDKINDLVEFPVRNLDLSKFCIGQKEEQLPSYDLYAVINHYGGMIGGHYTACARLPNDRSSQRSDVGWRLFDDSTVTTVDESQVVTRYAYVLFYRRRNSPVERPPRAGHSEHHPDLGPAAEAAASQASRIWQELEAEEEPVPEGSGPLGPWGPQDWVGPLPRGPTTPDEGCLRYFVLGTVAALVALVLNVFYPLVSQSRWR
Summary of the method: (§1)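 Fragment (200 µM) or vehicle was incubated for 3 h with triplicate HEK293T lysate samples of 495 µg, which were then treated with Biotin-Ahx-Ub-VS at 0.5 µM final for 1 h. Labelled DUBs were enriched on NeutrAvidin, digested with LysC and trypsin, and analysed by diaPASEF LC-MS/MS. Values are average log2 fragment/vehicle ratios from an unpaired t-test on global-median-normalised Spectronaut label-free quantities, using proteins with ≥2 unique peptides.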

USP24 = USP24 (UniProt Q9UPU5)
Sequence of USP24 (Q9UPU5 whole entry): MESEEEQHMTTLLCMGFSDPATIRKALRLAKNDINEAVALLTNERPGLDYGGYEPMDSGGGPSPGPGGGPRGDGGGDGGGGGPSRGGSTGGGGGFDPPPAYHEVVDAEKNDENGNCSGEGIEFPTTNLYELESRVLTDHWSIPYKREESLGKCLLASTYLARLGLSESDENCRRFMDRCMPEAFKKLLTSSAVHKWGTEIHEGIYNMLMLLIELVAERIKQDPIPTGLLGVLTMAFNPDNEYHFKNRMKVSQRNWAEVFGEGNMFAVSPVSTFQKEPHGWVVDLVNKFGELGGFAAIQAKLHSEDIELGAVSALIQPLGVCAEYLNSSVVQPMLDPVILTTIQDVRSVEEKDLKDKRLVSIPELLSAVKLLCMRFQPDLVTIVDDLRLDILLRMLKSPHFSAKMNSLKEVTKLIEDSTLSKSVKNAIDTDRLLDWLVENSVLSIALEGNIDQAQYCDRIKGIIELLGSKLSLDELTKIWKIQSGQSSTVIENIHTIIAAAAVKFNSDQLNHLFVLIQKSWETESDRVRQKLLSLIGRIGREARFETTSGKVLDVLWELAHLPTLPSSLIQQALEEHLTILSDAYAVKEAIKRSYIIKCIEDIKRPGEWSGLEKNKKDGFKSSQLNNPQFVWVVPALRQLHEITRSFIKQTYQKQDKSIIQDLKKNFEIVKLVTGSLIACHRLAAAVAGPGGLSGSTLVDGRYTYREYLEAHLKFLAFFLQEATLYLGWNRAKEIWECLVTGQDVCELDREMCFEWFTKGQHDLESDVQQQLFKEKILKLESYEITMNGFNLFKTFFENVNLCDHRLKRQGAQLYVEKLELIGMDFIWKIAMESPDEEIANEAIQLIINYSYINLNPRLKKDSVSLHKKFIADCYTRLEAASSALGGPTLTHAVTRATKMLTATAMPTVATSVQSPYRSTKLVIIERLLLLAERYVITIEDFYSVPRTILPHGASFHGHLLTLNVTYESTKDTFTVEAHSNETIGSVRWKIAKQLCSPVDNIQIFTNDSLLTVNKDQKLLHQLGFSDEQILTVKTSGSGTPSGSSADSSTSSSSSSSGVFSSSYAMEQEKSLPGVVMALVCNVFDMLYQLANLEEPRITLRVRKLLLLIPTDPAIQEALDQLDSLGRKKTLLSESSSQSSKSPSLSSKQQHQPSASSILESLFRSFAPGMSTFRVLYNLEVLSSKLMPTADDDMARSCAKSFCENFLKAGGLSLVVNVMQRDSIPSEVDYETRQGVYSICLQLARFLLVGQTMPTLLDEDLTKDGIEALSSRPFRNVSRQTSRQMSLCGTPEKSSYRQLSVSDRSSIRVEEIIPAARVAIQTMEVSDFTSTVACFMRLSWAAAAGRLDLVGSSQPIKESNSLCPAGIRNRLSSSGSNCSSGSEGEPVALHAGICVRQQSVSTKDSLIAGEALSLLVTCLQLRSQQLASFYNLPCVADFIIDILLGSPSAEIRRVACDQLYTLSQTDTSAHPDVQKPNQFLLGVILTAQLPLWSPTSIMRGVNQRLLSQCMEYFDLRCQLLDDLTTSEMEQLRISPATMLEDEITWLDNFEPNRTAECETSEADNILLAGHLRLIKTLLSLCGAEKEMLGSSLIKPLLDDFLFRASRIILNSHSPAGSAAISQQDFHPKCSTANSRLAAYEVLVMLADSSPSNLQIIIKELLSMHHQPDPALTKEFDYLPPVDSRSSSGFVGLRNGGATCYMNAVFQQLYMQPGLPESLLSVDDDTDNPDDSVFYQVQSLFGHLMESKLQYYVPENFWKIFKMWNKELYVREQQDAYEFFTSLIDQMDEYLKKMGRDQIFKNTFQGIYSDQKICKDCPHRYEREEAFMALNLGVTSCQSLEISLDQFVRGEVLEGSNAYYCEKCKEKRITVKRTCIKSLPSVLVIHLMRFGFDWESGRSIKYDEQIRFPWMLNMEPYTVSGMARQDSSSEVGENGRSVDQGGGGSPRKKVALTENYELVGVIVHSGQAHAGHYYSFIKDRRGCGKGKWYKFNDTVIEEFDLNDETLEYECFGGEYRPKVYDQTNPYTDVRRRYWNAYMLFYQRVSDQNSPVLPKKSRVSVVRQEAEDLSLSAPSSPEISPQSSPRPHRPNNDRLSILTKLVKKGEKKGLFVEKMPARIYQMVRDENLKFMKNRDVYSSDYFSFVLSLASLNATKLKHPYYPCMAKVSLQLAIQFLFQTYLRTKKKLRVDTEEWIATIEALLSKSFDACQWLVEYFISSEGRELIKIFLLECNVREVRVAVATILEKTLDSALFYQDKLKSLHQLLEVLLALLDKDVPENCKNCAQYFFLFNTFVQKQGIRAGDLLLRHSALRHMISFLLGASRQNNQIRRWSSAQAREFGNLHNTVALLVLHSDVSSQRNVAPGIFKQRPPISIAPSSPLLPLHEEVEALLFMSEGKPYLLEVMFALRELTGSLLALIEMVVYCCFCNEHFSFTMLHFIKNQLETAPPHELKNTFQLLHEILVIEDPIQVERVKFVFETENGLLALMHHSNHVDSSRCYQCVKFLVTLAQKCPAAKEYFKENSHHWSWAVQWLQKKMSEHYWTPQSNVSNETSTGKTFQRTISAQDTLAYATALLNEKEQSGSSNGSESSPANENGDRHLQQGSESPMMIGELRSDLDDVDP
Summary of the method: as §1

USP25 = target: T2, USP25 (UniProt Q9UHP3)
T2 sequence (whole entry): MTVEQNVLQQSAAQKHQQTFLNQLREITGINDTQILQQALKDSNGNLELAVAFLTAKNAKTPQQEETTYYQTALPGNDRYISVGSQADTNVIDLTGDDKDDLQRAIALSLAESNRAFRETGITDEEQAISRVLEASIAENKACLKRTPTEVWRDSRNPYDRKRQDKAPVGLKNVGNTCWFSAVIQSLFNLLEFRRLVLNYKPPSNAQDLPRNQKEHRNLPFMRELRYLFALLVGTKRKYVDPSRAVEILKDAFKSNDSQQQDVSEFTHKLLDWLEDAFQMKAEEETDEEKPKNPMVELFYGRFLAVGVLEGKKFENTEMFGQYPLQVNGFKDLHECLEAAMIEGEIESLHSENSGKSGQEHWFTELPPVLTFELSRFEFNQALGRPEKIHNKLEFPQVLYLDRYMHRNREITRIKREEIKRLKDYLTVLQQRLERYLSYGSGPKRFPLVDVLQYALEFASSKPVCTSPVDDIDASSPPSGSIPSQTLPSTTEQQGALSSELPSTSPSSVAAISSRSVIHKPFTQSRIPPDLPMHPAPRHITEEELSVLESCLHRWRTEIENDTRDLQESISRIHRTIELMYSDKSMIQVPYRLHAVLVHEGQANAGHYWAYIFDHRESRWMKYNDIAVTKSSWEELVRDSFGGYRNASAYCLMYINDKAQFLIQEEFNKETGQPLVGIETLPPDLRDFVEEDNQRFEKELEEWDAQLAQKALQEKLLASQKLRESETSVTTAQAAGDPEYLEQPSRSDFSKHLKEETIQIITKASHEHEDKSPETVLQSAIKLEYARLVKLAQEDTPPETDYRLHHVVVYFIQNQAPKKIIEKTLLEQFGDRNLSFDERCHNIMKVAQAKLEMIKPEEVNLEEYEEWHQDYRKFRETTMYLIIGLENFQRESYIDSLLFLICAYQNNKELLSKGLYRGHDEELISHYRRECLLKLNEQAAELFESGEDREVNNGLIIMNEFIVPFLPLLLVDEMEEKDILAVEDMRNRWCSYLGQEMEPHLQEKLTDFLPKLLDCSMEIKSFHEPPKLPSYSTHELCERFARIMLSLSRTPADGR
Summary of the method: as §1

USP28 = target: T3, USP28 (UniProt Q96RU2)
T3 sequence (whole entry): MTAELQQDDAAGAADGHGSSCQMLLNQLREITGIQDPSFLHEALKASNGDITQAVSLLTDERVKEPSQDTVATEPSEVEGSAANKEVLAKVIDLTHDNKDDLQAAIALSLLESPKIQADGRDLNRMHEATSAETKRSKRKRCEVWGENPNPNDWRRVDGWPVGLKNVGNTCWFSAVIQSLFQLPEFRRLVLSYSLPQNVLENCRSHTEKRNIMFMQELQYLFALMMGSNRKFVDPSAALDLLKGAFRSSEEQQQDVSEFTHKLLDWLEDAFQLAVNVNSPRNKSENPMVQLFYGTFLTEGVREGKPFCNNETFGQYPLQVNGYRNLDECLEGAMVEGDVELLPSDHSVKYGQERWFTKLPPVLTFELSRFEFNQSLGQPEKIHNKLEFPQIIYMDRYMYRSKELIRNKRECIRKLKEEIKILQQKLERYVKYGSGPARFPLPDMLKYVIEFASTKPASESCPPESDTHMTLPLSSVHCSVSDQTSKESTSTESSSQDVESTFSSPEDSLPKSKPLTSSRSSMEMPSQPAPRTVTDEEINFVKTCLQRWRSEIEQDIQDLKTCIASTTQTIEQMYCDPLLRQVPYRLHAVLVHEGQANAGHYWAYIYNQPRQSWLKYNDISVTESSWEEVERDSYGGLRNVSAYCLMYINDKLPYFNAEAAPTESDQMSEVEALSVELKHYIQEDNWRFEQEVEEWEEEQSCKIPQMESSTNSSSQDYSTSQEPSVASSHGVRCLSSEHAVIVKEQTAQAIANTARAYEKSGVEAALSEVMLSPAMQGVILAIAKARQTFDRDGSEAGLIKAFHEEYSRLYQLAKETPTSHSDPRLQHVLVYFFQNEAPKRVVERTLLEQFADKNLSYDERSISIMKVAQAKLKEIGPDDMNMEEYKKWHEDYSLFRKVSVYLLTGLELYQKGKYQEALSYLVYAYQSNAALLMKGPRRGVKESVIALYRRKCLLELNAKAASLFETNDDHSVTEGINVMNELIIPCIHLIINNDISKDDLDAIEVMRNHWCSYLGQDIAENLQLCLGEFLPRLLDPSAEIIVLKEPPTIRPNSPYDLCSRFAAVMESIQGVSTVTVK
Summary of the method: as §1

Measured: log2 ratio of Biotin-Ahx-Ub-VS probe labelling

CC1CCc2onc(CNC(=O)CCl)c2C1 (centres undefined)
inactive: USP19 0.0516 | USP24 0.0469 | USP25 0.00198 | USP28 -0.19
